From PubChem BioAssay (NCI)
Compounds without any hit were thinned out: in the full panel of roughly 83,000, 20% have a hit.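 Single-concentration screen, 48 h exposure, 96-well plates. Endpoint: percent growth. Below 10 = active.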 Unmarked numbers belong to inactive results. Active and inactive are the calls of the source.

Experiments:
Test in all cases: NCI-60 one-dose screen, 48 h (100 = growth as untreated, 0 = no growth, -100 = all killed)
Details in all cases: 10 µM unless noted
[1] = tested on: DU-145 prostate
[2] = tested on: K-562 leukemia
[3] = tested on: MALME-3M melanoma
[4] = tested on: MDA-MB-231 breast
[5] = tested on: RXF 393 renal
[6] = tested on: SF-268 CNS
[7] = tested on: SF-295 CNS
[8] = tested on: SF-539 CNS
[9] = tested on: UACC-257 melanoma
[10] = tested on: M14 melanoma

| Structure (SMILES) | growth [1] | growth [2] | growth [3] | growth [4] | growth [5] | growth [6] | growth [7] [%] | growth [8] | growth [9] | growth [10] |
| --- | --- | --- | --- | --- | --- | --- | --- | --- | --- | --- |
| C=C(C)[C@@H]1CC[C@]2(C(=O)O)CC[C@]3(C)[C@H](CC[C@@H]4[C@@]5(C)C[C@@H](CC#Cc6ccccc6C)C(=O)C(C)(C)[C@@H]5CC[C@]43C)[C@@H]12 | 34.4% | 14% | 61.1% | 48.2% | 51.8% | 48.4% | 33.1 | 36% | 39.9% | 40.6% |
| O=C1CCc2ccccc2N1 | 103% | 90.2% | 88.5% | 110% | 111% | 97.4% | 107 | 105% | 106% | 99.2% |
| c1ccc2nc(N3CCOCC3)c(N3CCCCC3)nc2c1 | 111% | 90.5% | 92.1% | 97% | 98% | 95.2% | 97.2 | 99% | 103% | 105% |
| NC(=O)C(O)(c1ccccc1)c1ccccc1 | 105% | 99.6% | 113% | 108% | 123% | 110% | 99.7 | 103% | 91.8% | 97.1% |
| CC(=O)OC[C@]12CC[C@@H](c3cn(Cc4ccc(Cn5cc([C@@H]6CC[C@]7(COC(C)=O)CC[C@]8(C)[C@H](CC[C@@H]9[C@@]%10(C)CC[C@H](OC(C)=O)C(C)(C)[C@@H]%10CC[C@]98C)[C@@H]67)nn5)cc4)nn3)[C@@H]1[C@H]1CC[C@@H]3[C@@]4(C)CC[C@H](OC(C)=O)C(C)(C)[C@@H]4CC[C@@]3(C)[C@]1(C)CC2 | 103% | 94.7% | 98.8% | 96.9% | 105% | 88.8% | 98.8 | 98.7% | 93.3% | 103% |
| C#C[C@@]1(O)[C@@H](CO)O[C@@H](n2cc(I)c3c(N)ncnc32)[C@@H]1O | 7.45% (active) | 6.9% (active) | -5.65% (active) | 2.55% (active) | -27.7% (active) | 28.5% | 10.5 | -40.5% (active) | 44.7% | 22.4% |
| COc1ccc2cc(/C=C3\N=C(c4cc(OC)c(OC)c(OC)c4)OC3=O)c(OC)nc2c1 | 110% | 90.1% | 104% | 91.5% | 119% | 98.2% | 98.7 | 101% | 95.5% | 111% |
| Cc1c(O)c(=O)ccn1-c1nc2ccccc2s1 | 103% | 110% | 96.6% | 93.2% | 87.8% | 90.6% | 105 | 102% | 90% | 84.2% |
| COC(=O)c1ccc2c(c1)NC(=O)[C@@H]1CCCN21 | 106% | 96.7% | 105% | 97.3% | 106% | 94.7% | 100 | 93.8% | 98.3% | 102% |
| CCOCCc1c(O)nc(SC)[nH]c1=O | 107% | 112% | 130% | 111% | 161% | 116% | 113 | 93.7% | 23.9% | 98.9% |
| COc1cccc(C(=O)OCCn2nc3c4c(cccc42)C(=O)c2ccccc2-3)c1O | 54.7% | 13.7% | 62.6% | 62.2% | 53% | 55.8% | 17.1 | 9.58% (active) | 79.4% | 36.2% |
| C=C1C(=O)O[C@H]2[C@H]1CC/C(COC(=O)c1cn(C)c3ccccc13)=C\CC[C@@]1(C)O[C@@H]21 | -72.4% (active) | 0.396% (active) | -60.3% (active) | -49% (active) | -87.8% (active) | -8.89% (active) | 63.8 | -58% (active) | -56% (active) | -36.8% (active) |
| OCCNc1nc(NCCO)nc(Nc2ccc(C3=NN(c4ccc(Cl)cc4)C(c4ccc(Cl)cc4)C3)cc2)n1 (stereo not given) | 51.9% | 13.3% | 70.1% | 63.7% | -26.1% (active) | 53% | 12.2 | 36.6% | 72.9% | 63.9% |
| CC(C)(C)c1nn(-c2ccccc2)c2c1COCN2Cc1ccc(Cl)cc1 | 103% | 47.5% | 90.2% | 95.1% | 100% | 103% | 95.9 | 83.6% | 114% | 91.8% |
| O=Cc1[nH]c(Sc2ccccc2)c2ccccc12 | 83% | 35.5% | 58.2% | 85.1% | 75.1% | 75% | 114 | 78.8% | 77.7% | 81.3% |
| C=CCn1c(CN2CCN(c3cc4c(cc3F)c(=O)c(C(=O)O)cn4C3CC3)CC2)n[nH]c1=S | 103% | 89.6% | 85.4% | 116% | 115% | 97.5% | 101 | 98.8% | 105% | 107% |
| COc1ccc(/C(=N\O)c2cc(C)c(OC)c(C)c2)cc1O | 29.4% | 12% | 67% | 24.8% | 62.9% | 30.4% | 29.7 | 2.65% (active) | 70% | 13.6% |
| COc1ccc(C2C(c3ccccc3)C(=O)N2c2cc(OC)c(OC)c(OC)c2)cc1I (stereo not given) | 7.36% (active) | 6.76% (active) | 80.1% | 23.3% | 24.2% | 34.9% | 17.9 | 1.87% (active) | 47.9% | 8.46% (active) |
| CCO/C=N/S(=O)(=O)c1cc2c(cc1Cl)NC=NS2(=O)=O | 108% | 99.9% | 107% | 106% | 103% | 103% | 104 | 98.1% | 90.2% | 101% |
| CCOC(=O)c1c(C)nc2c(c1N)/C(=C/c1cccs1)C(=O)N2c1ccc(OC)cc1 | 44.5% | 59.1% | 26.9% | 36.5% | -23.1% (active) | 47.6% | 47.2 | 7.71% (active) | 36.1% | 58.2% |
| O=C(O)c1cn(C2CC2)c2cc(N3CCN(Cc4nnc(Nc5ccccc5)o4)CC3)c(F)cc2c1=O | 103% | 84.4% | 89.1% | 109% | 118% | 90.2% | 102 | 99.4% | 106% | 95.7% |
| Fc1ccc(N/N=C/c2ccc(-n3cccn3)cc2)cc1 | 93.8% | 93.3% | 106% | 80.1% | 105% | 81.3% | 87.6 | 100% | 118% | 88.8% |
| CC1CCCN(CCCCCOc2ccc3oc4ccc(Cl)cc4c(=O)c3c2)C1 (stereo not given) | 84.7% | 16.8% | 52% | 62.3% | 72% | 81.2% | 83.1 | 66.6% | -17.9% (active) | -17.5% (active) |
| COc1ccc(-c2cc(C(=O)N3N=C(c4ccc(N)cc4)CC3c3ccc(OC)cc3)c3cc(OC)ccc3n2)cc1 (stereo not given) | 80.2% | 11.8% | 71.3% | 73.6% | 68.2% | 54.9% | 64.1 | 34% | 60.8% | 38.4% |
| CCCNc1nc(C)[nH]c(=O)c1S | 91.3% | 95% | 112% | 103% | 118% | 101% | 119 | 115% | 108% | 109% |
| N#CCNc1ccc(C(=O)O)cc1 | 113% | 97.4% | 105% | 104% | 101% | 105% | 104 | 110% | 98.4% | 110% |
| O=C(CCCCCCCCC(=O)Nc1cccc(C2=NCCN2)c1)Nc1cccc(C2=NCCN2)c1 | 99.8% | 73.1% | 69.8% | 101% | 108% | 103% | 99.9 | 108% | 95.6% | 97.1% |
